Results reported in PubChem BioAssay (NCATS).
Several values for one entry are separate records, joined by “and”; a condition that tells them apart may be missing. Equal entries are not always repeated. Inconclusive results are not listed. Activity calls are given as the source filed them. Unless noted, calls follow the shape of the dose curve; as a rule, active = well fitted curve in the direction sought with a large enough effect; inconclusive = small, poorly fitted or top-dose-only effect, or another doubt; inactive = no such curve, though single readings can be large; an effect the other way counts as inactive or inconclusive.

Columns and labels:
[1] = Cell Viability - BJ (AID 421; calls by dose curve;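 also: potency is read from the fitted curve at half-maximal effect; cells exposed to compound for 40 hours at 37 °C before readout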); details: BJ fibroblast viability, qHTS
In short: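 Luminescent ATP signal (CellTiter-Glo, 20 min at room temperature) served as the read-out of viable BJ cells after 40 hours of compound treatment. Responses were scaled between DMSO and 100 uM tamoxifen, and AC50 values were obtained by Hill modeling.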

[2] = Cell Viability - HepG2 (AID 433; calls by dose curve;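 also: potency is read from the fitted curve at half-maximal effect; potency for ATP loss meaning cytotoxicity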); details: qHTS
In short: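 HepG2 hepatocellular carcinoma cells (1500/well) were treated with compounds for 40 h at 37 °C in complete medium; intracellular ATP was read by CellTiter-Glo luminescence. Data were normalized to DMSO and 100 uM tamoxifen, and AC50 came from Hill fits.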

[3] = Cell Viability - MRC5 (AID 434; calls by dose curve;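 also: potency is read from the fitted curve at half-maximal effect; potency reflects cytotoxicity seen as loss of intracellular ATP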); details: MRC5 lung fibroblast viability, qHTS
In short: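 qHTS cytotoxicity in human lung fibroblast MRC5 cells; 40 hr treatment, 37 °C; cellular ATP by luciferase luminescence; DMSO = 0%, 100 uM tamoxifen = 100% inhibition; Hill-fit AC50.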

[4] = Cell Viability - SK-N-SH (AID 435; calls by dose curve;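 also: potency is read from the fitted curve at half-maximal effect; compound exposure lasted 40 h at 37 °C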); details: SK-N-SH neuroblastoma cell viability qHTS
In short: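 SK-N-SH human neuroblastoma cells (1500/well) were exposed to compounds in complete medium for 40 h at 37 °C, and intracellular ATP was then measured by CellTiter-Glo luminescence. AC50 was taken from Hill fits, normalized to DMSO and 100 uM tamoxifen.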

[5] = molecular target: Mitogen-activated protein kinase 10 (Mus musculus) (UniProt Q61831); experiment: JNK3 AlphaScreen Assay (AID 530; active = well fitted curve in either direction with a large enough effect, not every such curve was filed as active;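 also: kinase came from lysate of stimulated human HepG2 cells; signal reports phosphorylation of biotinylated GST-cJun 1-79 at Ser73 with 10 µM ATP; % is scaled to controls: 0 for no effect and ±100 for the full control effect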); details: JNK3 lysate, c-Jun phosphorylation; series mostly up to 57.1 µM
In short: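 Compound titrations were preincubated 15 minutes at room temperature with substrate, antibody and pre-activated JNK3-containing HepG2 lysate. Reactions were started with 10 uM ATP and stopped with EDTA-containing bead buffer for AlphaScreen detection.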

[6] = Cell Viability - N2a (AID 540); details: N2a mouse neuroblastoma cell viability; at 92.2 µM (top of the series);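 also: plate controls were DMSO alone for no effect and tamoxifen control for full effect; nearly all actives have a fitted effect of over 45% in size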
In short: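 Luminescent ATP signal (CellTiter-Glo, 20 min at room temperature) served as the viability read-out after N2a cells were treated with compounds for 40 hours at 37 °C. Concentration-response data were fitted to the Hill equation for AC50.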

[7] = Cell Viability - HUV-EC-C (AID 542); details: HUV-EC-C endothelial cell viability, qHTS; series mostly up to 92.2 µM; also: % is scaled to controls: 0 for no effect and ±100 for the full control effect; nearly all actives have a fitted effect of over 35% in size
In short: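 qHTS cytotoxicity: HUV-EC-C, 1000 cells/well, 5 hr settle, compound 40 hr 37 °C, CellTiter-Glo, luminescence. AC50 via Hill equation.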

[8] = Cell Viability - SH-SY5Y (AID 544); details: SH-SY5Y neuroblastoma cell viability; viability change, negative = cytotoxic: at 92.2 µM (top of the series); also: nearly all actives have a fitted effect of over 55% in size
In short: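 Luminescent ATP read-out (CellTiter-Glo) measures loss of viable SH-SY5Y neuroblastoma cells after 40 hr compound exposure at 37 °C. AC50 values derive from standard Hill modelling of qHTS concentration-response data.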

[9] = Cell Viability - Renal Proximal Tubule (AID 545); details: renal proximal tubule cells viability; at 91.7 µM (top of the series), primary cells of rat origin unless noted; also: nearly all actives have a fitted effect of over 40% in size
In short: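 Primary rat renal proximal tubule cells (1000/well) were treated with compounds for 40 hr at 37 °C in complete medium. Intracellular ATP was measured by CellTiter-Glo luminescence, and AC50 values came from Hill-equation fits of concentration-response data.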

[10] = Cell Viability - Mesenchymal (AID 546); details: mesenchymal cells viability, qHTS; series mostly up to 91.7 µM;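 also: cells exposed to compound for 40 hours before reading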
In short: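 AC50 values reflect the drop in intracellular ATP in a human kidney mesenchymal line derived from normal glomeruli. Treatment lasts 40 hr at 37 °C in complete medium, and the signal comes from CellTiter-Glo luminescence.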

[11] = Cellular Toxicity (caspase-3) Jurkat (AID 655); details: Jurkat caspase-3 activation, luminescence, DMSO = 0%, tamoxifen = 100%; at 92.2 µM (top of the series);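 also: cells exposed to compound for 16 h at 37 °C before reading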
In short: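 Jurkat cells (5000/well) in complete medium were treated with compounds for 16 hr at 37 °C, then Caspase-Glo 3/7 luminescence was read after 20 min at room temperature. Data normalized to DMSO (basal) and 100 uM tamoxifen (100%); AC50 from Hill fit.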

[12] = Cellular Toxicity (caspase-3) SHSY5Y (AID 657); details: SH-SY5Y caspase-3 activation, DMSO zero, 10 µM staurosporine = 100%; series mostly up to 91.7 µM;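 also: cells exposed to compound for 16 hours at 37 °C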
In short: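 SH-SY5Y human neuroblastoma cells (1500/well) were treated with compounds for 16 h at 37 °C, then Caspase-Glo 3/7 luminescence was read after 1 h at room temperature. Data normalized to DMSO and 10 uM staurosporine; AC50 from Hill fits.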

[13] = Cellular Toxicity (caspase-3) BJ (AID 658); details: BJ fibroblasts, luminescence, normalized: DMSO 0%, staurosporine 100%; series mostly up to 91.7 µM;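 also: cells exposed to compound for 16 hours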
In short: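 Readout: Caspase-Glo 3/7 luminescence increase in BJ cells after 16 hr treatment at 37 °C. Staurosporine and tamoxifen served as positive controls; AC50 values came from Hill modelling of data normalized to DMSO and 10 uM staurosporine.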

[14] = Cellular Toxicity (caspase-3) MRC-5 (AID 659); details: MRC-5 cells, luminescence, normalized: DMSO 0%, 10 µM staurosporine 100%; series mostly up to 91.7 µM
In short: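 Concentration-dependent caspase 3/7 activation is measured in human normal lung fibroblasts (MRC-5) following 16-hour treatment. AC50 values come from standard Hill-equation modeling of luminescence normalized to DMSO and 10 uM staurosporine.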

[15] = Cellular Toxicity (caspase-3) Mesangial (AID 660); details: mesangial cells, normalized: DMSO 0%, 100 µM tamoxifen 100%; series mostly up to 91.7 µM;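 also: combined caspase 3 and 7 activity read by Caspase-Glo luminescence; cells exposed to compound for 16 h before the caspase read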
In short: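 Mesangial cells, 1000/well, 5 h settle at 37 °C; compound 16 h, 37 °C; Caspase-Glo 3/7 reagent 20 min RT; luminescence. Norm.: DMSO = 0%, tamoxifen 100 uM = 100%. AC50, Hill fit.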

[16] = Cellular Toxicity (caspase-3) SK-N-SH (AID 661); details: SK-N-SH caspase-3 activation, qHTS, DMSO as zero, staurosporine as full; series mostly up to 91.7 µM;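 also: cells exposed to compound for 16 hours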
In short: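 Human neuroblastoma SK-N-SH, 1500 cells/well, 5 hr pre-incubation, then compound 16 hr, 37 °C. Caspase-Glo 3/7 reagent, 1 hr RT, luminescence. Norm. to DMSO/10 uM staurosporine; Hill-fit AC50.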

[17] = Cellular Toxicity (caspase-3) Renal Proximal Tubule (AID 667); details: renal proximal tubule cells; at 91.7 µM (top of the series), primary cells freshly taken from rat, solvent-only wells 0%, staurosporine 100% unless noted;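 also: cells exposed to compound for 16 hours at 37 °C before detection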
In short: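 Primary rat proximal tubule cells, 1000/well, 5 h plating at 37 °C, then compound 16 h at 37 °C. Caspase-Glo 3/7 reagent, 1 h RT, luminescence. Normalized to DMSO (basal) and 10 uM staurosporine (100%); Hill-fit AC50.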

[18] = qHTS Assay for Identification of Small Molecule Inducers of Hypoxia Response (AID 2120; active = well fitted curve in the direction sought with a large enough effect in the signal ratio, with a control signal flat, not every such curve was filed as active; the % refers to the signal ratio; also: 0% is about no effect); details: hypoxia response reporter cells, beta-lactamase ratio readout; series mostly up to 104 µM
In short: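 ME-180 HRE-bla cells plated in Opti-MEM/0.5% dialyzed FBS, rested 4-5 h, then dosed with compound titrations by pin tool. After 17 h at 37 degrees C, CCF4 dye loaded 2.5 h at RT; 460/530 nm ratio gave %Activity and AC50.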

[19] = qHTS assay for small molecule disruptors of the mitochondrial membrane potential - 5 hr assay (AID 651755; calls by dose curve; also: % is scaled to controls: 0 for no effect and ±100 for the full control effect; nearly all actives have a fitted effect of over 40% in size); details: JC-1-type ratio dye; series mostly up to 92.2 µM
In short: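 HepG2, 2,000 cells/well, overnight attach; cpd or DMSO 5 hr, 37C/5% CO2; Mito-MPS 30 min 37C; fluor 490/535 + 540/590 nm.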

[20] = molecular target: Peroxisome proliferator-activated receptor alpha (Homo sapiens) (UniProt Q07869); experiment: qHTS assay for small molecule agonists of the peroxisome proliferator-activated receptor alpha (PPARalpha) signaling pathway (AID 651778); details: PathHunter PPARalpha complementation, chemiluminescence, 6 h; active compounds read high; also: % of control where 0% means no effect
In short: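 Chemiluminescence from complemented enzyme reported PPARalpha activation in cells after 6 hr of compound treatment at 37 C. The detection reagent was incubated for 60 min at room temperature, and compounds were scored as agonists.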

Chain of Peroxisome proliferator-activated receptor alpha (Homo sapiens) (Q07869 whole entry, looked up): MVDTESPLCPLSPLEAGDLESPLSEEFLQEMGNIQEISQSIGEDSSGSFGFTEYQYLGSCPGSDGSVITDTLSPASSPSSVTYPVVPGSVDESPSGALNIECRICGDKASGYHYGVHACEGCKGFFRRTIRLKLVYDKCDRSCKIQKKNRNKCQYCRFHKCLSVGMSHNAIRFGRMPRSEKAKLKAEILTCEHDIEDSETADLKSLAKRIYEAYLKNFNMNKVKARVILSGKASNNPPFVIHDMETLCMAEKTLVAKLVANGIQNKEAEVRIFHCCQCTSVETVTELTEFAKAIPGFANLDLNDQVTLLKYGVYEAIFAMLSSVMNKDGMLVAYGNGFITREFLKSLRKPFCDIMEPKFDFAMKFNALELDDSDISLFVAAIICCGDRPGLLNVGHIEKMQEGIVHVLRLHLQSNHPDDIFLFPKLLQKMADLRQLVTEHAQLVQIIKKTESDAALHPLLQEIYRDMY

OCC1CO1 (stereo not given)
inactive: Potency [1] > 92 µM | Potency [2] > 92 µM | Potency [3] > 92 µM | Potency [4] > 92 µM | outcome [5] | activity change, negative = cytotoxicity [6] -10.8% | Potency [7] | Potency [8] | activity change, negative = cytotoxicity [9] 4.62% | outcome [10] | caspase-3 activation [11] 0.767% | outcome [12] | outcome [13] | outcome [14] | outcome [15] | outcome [16] | caspase-3 activation [17] 0.454% | outcome [18] | Potency [19] | max response [20] -0.572% and -0.317%

NC(=S)Nc1ccccc1
inactive: Potency [1] > 92 µM | Potency [2] > 92 µM | Potency [3] > 92 µM | Potency [4] > 92 µM | outcome [5] | activity change, negative = cytotoxicity [6] -0.295% and -0.273% | Potency [7] | Potency [8] | activity change, negative = cytotoxicity [9] -4.19% [at 91.7 µM] and 2.38% [at 91.7 µM] | outcome [10] | caspase-3 activation [11] 1.95% and -1.01% | outcome [12] | outcome [13] | outcome [14] | outcome [15] | outcome [16] | caspase-3 activation [17] 12.5% [at 91.7 µM] and -6.92% [at 91.7 µM] | outcome [18] | Potency [19] | max response [20] -6.31% and -5.47% and -0.622%

c1nc[nH]n1
inactive: Potency [1] > 92 µM | Potency [2] > 92 µM | Potency [3] > 92 µM | Potency [4] > 92 µM | outcome [5] | activity change, negative = cytotoxicity [6] -1.04% | Potency [7] | Potency [8] | activity change, negative = cytotoxicity [9] -1.05% | outcome [10] | caspase-3 activation [11] 0.542% | outcome [12] | outcome [13] | outcome [14] | outcome [15] | outcome [16] | caspase-3 activation [17] 6.18% | outcome [18] | Potency [19] | max response [20] 7.97%

C=CC1CC=CCC1 (stereo not given)
inactive: Potency [1] > 92 µM | Potency [2] > 92 µM | Potency [3] > 92 µM | Potency [4] > 92 µM | outcome [5] | activity change, negative = cytotoxicity [6] 0.971% | Potency [7] | Potency [8] | activity change, negative = cytotoxicity [9] 3.71% | outcome [10] | caspase-3 activation [11] 0.736% | outcome [12] | outcome [13] | outcome [14] | outcome [15] | outcome [16] | caspase-3 activation [17] 5.69% | outcome [18] | Potency [19] | max response [20] -0.264% and -1.89%

O=[N+]([O-])c1ccc(Cl)c(Cl)c1
inactive: Potency [1] > 92 µM | Potency [2] > 92 µM | Potency [3] > 92 µM | Potency [4] > 92 µM | outcome [5] | activity change, negative = cytotoxicity [6] -3.37% | Potency [7] | Potency [8] | activity change, negative = cytotoxicity [9] -5.41% [at 91.7 µM] | outcome [10] | caspase-3 activation [11] 0.916% | outcome [12] | outcome [13] | outcome [14] | outcome [15] | outcome [16] | caspase-3 activation [17] 4.74% [at 91.7 µM] | outcome [18] | Potency [19] | max response [20] -3.39%
